Assay outcomes deposited in PubChem by The Scripps Research Institute Molecular Screening Center.
The list is not random: actives were taken first. Their share in the collection is about 2.3%.
CHRM1 antagonist – human M1 muscarinic receptor antagonists, primary screen, CHO-K1 cells, Fluo-8 calcium fluorescence, 1536-well; CHO-K1 hM1, ACh EC80 antagonist; inhibition, % at 3 µM; actives 1.3% (n = 360,000); AID 588852, 2011;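 active means percent inhibition above its own plate's cutoff, namely the mean of that plate's compound wells plus 3 SD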;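 further: peak over basal fluorescence ratio during 140 s after agonist addition; 0% = ACh EC80 plus DMSO and 100% = DMSO alone without agonist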
Target sequence (P11229 whole entry, looked up): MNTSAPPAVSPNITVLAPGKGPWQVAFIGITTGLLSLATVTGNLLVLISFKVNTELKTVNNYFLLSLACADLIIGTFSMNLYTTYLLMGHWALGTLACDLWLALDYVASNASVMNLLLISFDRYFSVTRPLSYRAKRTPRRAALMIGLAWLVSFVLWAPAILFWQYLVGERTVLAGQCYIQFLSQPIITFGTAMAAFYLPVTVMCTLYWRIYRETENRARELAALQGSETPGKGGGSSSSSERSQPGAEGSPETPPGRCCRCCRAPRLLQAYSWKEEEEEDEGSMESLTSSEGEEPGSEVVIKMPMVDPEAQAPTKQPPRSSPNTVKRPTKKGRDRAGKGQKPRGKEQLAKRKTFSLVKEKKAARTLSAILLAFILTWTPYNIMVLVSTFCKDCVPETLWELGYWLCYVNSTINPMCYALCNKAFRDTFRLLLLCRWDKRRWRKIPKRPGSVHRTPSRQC
CHO-K1 Ca ag – counter-screen for M1 agonists: effect in parental CHO-K1 cells; activation, % at 3 µM; actives 0.48% (n = 360,000); AID 602248, 2012; Fluo-8 calcium fluorescence; scaled to maximal ATP response, vehicle zero; in the data active means activation above about 15%;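 further: untransfected CHO-K1 host cells lacking M1 receptor as counterscreen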
M1 ag – human M1 muscarinic receptor agonists, primary screen, Fluo-8 calcium fluorescence, CHO-K1 cells, HTS; Muscarinic acetylcholine receptor M1 (Homo sapiens), P11229; CHO-K1 hM1, agonist mode; 0% DMSO, 100% acetylcholine EC100; activation, % at 3 µM; actives 0.33% (n = 360,000);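 active means activation above the run's mean compound activation plus 3 SD, cut at about 16% in these data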;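 further: peak over basal fluorescence ratio within a 140 s kinetic read after compound addition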
CHO-K1 Ca PAM – nonselective calcium activators in parental CHO-K1 cells, primary screen, counter-screen for M1 PAM project, cell-based, Fluo-8 calcium fluorescence, full deck, 1536-well | ATP EC20; 0% at ATP EC20, 100% at ATP max | activation, % at 3 µM | actives 0.02% (n = 360,000) | AID 602247, 2012;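 active means activation above the run cutoff, the mean activation of all test compounds plus 3 SD, cut at about 40% in these data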;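 further: peak over basal fluorescence ratio in a 140 s read after ATP addition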
CHO-K1 Ca antag – counter-screen for M1 antagonists: effect in parental CHO-K1 cells. ATP-induced calcium, Fluo-8 fluorescence. inhibition, % at 3 µM. actives 0.6% (n = 360,000). AID 602250;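 active means inhibition above a per-plate cutoff, the plate's mean sample inhibition plus 3 SD, cut at about 24% in these data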;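 further: 0% = DMSO plus EC80 ATP and 100% = DMSO alone without ATP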
M1 PAM – human M1 muscarinic receptor positive allosteric modulators, primary screen, CHO-K1 cells, Fluo-8 calcium fluorescence, 1536-well; Muscarinic acetylcholine receptor M1 (Homo sapiens), P11229; CHO-K1 hM1, ACh EC20; 0% = ACh EC20, 100% = maximal ACh; activation, % at 3 µM; actives 0.088% (n = 360,000); AID 588819, 2011; in the data active means activation above about 19%, passing the limit was not always enough
Active calls of the source: *; x = no result shown.

SMILES	CHRM1 antagonist	CHO-K1 Ca ag	M1 ag	CHO-K1 Ca PAM	CHO-K1 Ca antag	M1 PAM
CCOC(=O)Cn1nc(C)c(NC(=O)CCc2ccccc2)c1C	-6	0	-5	2	3	5
CCOc1cc(CNn2cnnc2)cc(Br)c1OCC(=O)NC1CCCCC1	9	0	-2	-9	29*	3
CCOC(=O)N1CCN(CC(O)COc2ccccc2C(C)C)CC1 (stereo unspecified)	-2	0	20*	-1	5	-5
CN(C)S(=O)(=O)c1ccc(NC(=O)C2CC(=O)N(Cc3ccccc3Cl)C2)cc1 (stereo unspecified)	-1	1	-7	18	-3	1
Cc1cc(-n2c(C)cc(C(=O)CSc3ncnc4ccccc34)c2C)no1	28*	3	2	8	19	-7
CC1NC(=O)c2ccccc2-n2c1nc1ccc(F)cc1c2=O (stereo unspecified)	-4	1	-1	5	-2	-1
CCc1nc2ccc(C(=O)NCCCn3ccnc3)cn2c1N(C)CCCc1ccccc1	44*	2	-7	15	-1	-26
CCN(CC)CCCOC(=O)C1(c2ccccc2)CCCC1	99*	1	-5	1	-3	-19
COc1cccc(-c2cc(NC=O)c3ncc(-c4ccc(C(C)=O)cc4)n3c2)c1	16	4	-3	6	5	-7
CC(C)C(O)(C#CCN1CCCCC1)C(C)C	64*	1	-14	12	-10	-27
C1=C(CCNc2ncnc3nc[nH]c23)CCCC1	28*	8	2	-9	2	-19
O=C(CN1CCCCC1)Nc1ccccc1NC(=O)CN1CCCCC1	-8	0	-5	-7	3	8
CCN1CCCC1CNCc1ccccc1OCc1ccc(F)cc1 (stereo unspecified)	32*	0	-9	1	-1	-20
Cc1cc(Br)ccc1NC(=O)CN(C)C(=O)Cn1c(=O)cnc2ccccc21	29*	0	-6	-21	1	-17
CC(C)NC(=O)C1(C)CCN1C(=O)c1ccccc1Oc1ccccc1 (stereo unspecified)	-9	0	-1	14	-3	5
FC(F)(F)c1cccc(/C=N/NC(=S)NC2CCCCC2)c1	-2	19*	0	10	-7	7
CN(Cc1cn(Cc2ccc(F)cc2)nn1)C1CN(Cc2cn(Cc3ccc(F)cc3)nn2)S(=O)(=O)C1 (stereo unspecified)	x	2	x	10	-22	x
COc1ccc(C(C(=O)NC2CCCC2)N(C(=O)c2ccoc2C)c2ccccc2)cc1 (stereo unspecified)	-10	2	-8	1	-7	-2
CCN(CC)S(=O)(=O)c1cccc(NC(=O)COC(=O)c2cc(=O)c3ccccc3o2)c1	2	0	-2	16	-3	1
CCN(CC)CCCNc1nc(N)c([N+](=O)[O-])c(N2CCCCCC2)n1	65*	1	-11	-16	1	-35
Cc1c(NC(=O)c2ccc(S(=O)(=O)N3CC(C)OC(C)C3)cc2)c(=O)n(-c2ccccc2)n1C (stereo unspecified)	-6	12	-12	-8	32*	12
Cn1c(=O)c(-c2cccc(Cl)c2)c(O)c2ccccc21	-12	1	-1	-2	3	10
O=C(NCCN1C(=O)S/C(=C\c2ccccc2)C1=O)c1cc(S(=O)(=O)N2CCOCC2)c(Cl)cc1Cl	43*	15*	-4	-13	21	-6
CN(C(=O)CN1C(=O)S/C(=C\c2ccccc2Cl)C1=O)C1CCS(=O)(=O)C1 (stereo unspecified)	-2	1	-11	20	28*	4
Cn1nc(C(F)(F)F)c(C(=O)Nc2ccc(F)cc2F)c1Sc1cccc(Cl)c1	11	0	-8	2	-1	-16
SMILES	CHRM1 antagonist	CHO-K1 Ca ag	M1 ag	CHO-K1 Ca PAM	CHO-K1 Ca antag	M1 PAM
Cc1ccc2nc(SCC(=O)NCc3ccc4c(c3)OCO4)nc(=O)n2c1	3	8	-4	-26	26*	4
O=C(/C=C/c1ccco1)NCC1COc2ccccc2O1 (stereo unspecified)	-2	0	0	-11	0	-1
COc1ccc(NC(=O)N2CCC(C(=O)c3ccc(F)cc3)CC2)cc1	-4	0	-1	15	0	2
C/C(=N\NC(=O)C1CC1)c1ccccc1O	-6	-1	-4	-10	2	3
O=C(COC(=O)c1cccnc1Cl)c1ccccc1	-2	1	-4	14	-21	3
CC#CC[N+](C)(C)CCCCCCCCCCCC	41*	1	-10	16	-8	-27
O=C(NCc1ccc2c(c1)OCO2)C1CCCN(S(=O)(=O)c2cccnc2)C1 (stereo unspecified)	-6	0	0	-9	48*	12
COc1cc2c(cc1OC)CN(C(=O)CCNC(=O)c1ccccc1Cl)CC2	-9	0	-4	15	-6	12
N#CN(CC(N)=O)c1nc(N2CCCCC2)nc(N2CCCCC2)n1	13	0	-2	-9	28*	-11
CCOc1ccc(S(=O)(=O)NCCSCc2ccco2)cc1	-7	2	-6	3	-5	4
COCC1CCCN(Cc2nc(Cc3ccccc3)no2)C1 (stereo unspecified)	12	0	-1	0	-3	11
COc1ccc(CCn2c(C(C)C)nc3c(c(=O)c4ccccc4n3C)c2=O)cc1	39*	2	-10	-10	17	-31
Cc1c(Cl)cccc1NC(=S)NCCC(c1ccccc1)c1ccccc1	-7	1	-5	-5	24*	2
CCC(c1nnnn1-c1ccc2c(c1)OCCO2)N1CCN(C/C=C/c2ccccc2)CC1 (stereo unspecified)	20	6	-3	7	-2	-17
OC(C#CCN1CCCC1)(c1ccccc1)c1cccc(F)c1 (stereo unspecified)	101*	0	-15	6	1	-28
O=C(CC1Nc2ccccc2NC1=O)Nc1ccc2c(c1)OCO2 (stereo unspecified)	5	0	-6	-18	28*	-6
COc1ccc(S(=O)(=O)N2CCCCC2)cc1NC(=O)c1[nH]c(C)c(C(C)=O)c1C	0	1	-4	2	-1	-8
CC1(C(=O)NS(=O)(=O)c2ccccc2Cl)CCN1C(=O)C1(c2ccc(Cl)cc2)CC1 (stereo unspecified)	-4	0	1	12	-7	2
CN1CCN(C(=O)C2CCN(c3ncc(C(F)(F)F)cc3Cl)CC2)CC1	72*	1	-13	-9	14	-35
CC(=O)N1CCN(CC(=O)Nc2cccc(S(=O)(=O)N3CCCCC3)c2)CC1	-21	1	-4	-10	-5	11
COc1ccc(C2(C)NC(=O)N(CC(=O)c3cc(C)n(C4CC4)c3C)C2=O)cc1 (stereo unspecified)	0	30*	40*	4	4	5
